# Results reported in PMC4552634, “A New Set of Chemical Starting Points with Plasmodium falciparum Transmission-Blocking Potential for Antimalarial Drug Discovery” (PLoS ONE, 2015).
# The campaign covered roughly 13,000 compounds. About 3,200 (25%) showed an effect of 50% or more. The list shows a part of the results.
# System: P. falciparum stage V gametocytes
# Design: BacTiter-Glo ATP luminescence viability of purified stage V gametocytes in 384-well plates, per cent inhibition versus DMSO
# Conditions: 48 h, 5 µM; inhibitor
row,SMILES,% Inhibition
1,Cc1cc2nc(-c3ccc(/C=C/C(=O)NC4CCCCC4)cc3)[nH]c2cc1C [TCMDC-140435],-5.542%
2,Cc1ccc(Nc2nc(NN=Cc3ccc(-c4ccc([N+](=O)[O-])cc4)o3)nc(N3CCOCC3)n2)cc1Cl [TCMDC-123853],16.13%
3,COc1ccc(-c2cnc3[nH]cc(-c4ccc(C(=O)O)c(C)c4)c3c2)cn1 [TCMDC-136360],34.92%
4,CC(C)c1ccc(NC(=O)NC2CCN(CCCCCNC(=O)/C=C/c3ccc(Cl)c(Cl)c3)CC2)cc1 [TCMDC-139389],-3.81%
5,Cc1nnsc1C(=O)Nc1ccc(-c2ccc(-c3nc4ccccc4[nH]3)s2)cc1 [TCMDC-137077],0.7938%
6,O=C(Nc1ccc(C(F)(F)F)cc1)NC1CCN(c2ccnc3cc(Cl)ccc23)C1 (stereo not shown) [TCMDC-133405],-22.97%
7,NC(=O)c1cccc(Nc2nccc(Nc3ccc(Oc4cccc5ccccc45)cc3)n2)c1 [TCMDC-138599],-18.47%
8,c1ccc(-c2nnc(-c3ccccn3)nc2NC2CCCCC2)cc1 [TCMDC-123764],29.34%
9,Cc1[nH]c(C)c(-c2ccc(-c3ccc(OC(F)(F)F)cc3)nc2)c(=O)c1Cl [TCMDC-135677],60.39%
10,COc1cc(NC2=NS(=O)(=O)c3cc(Cl)ccc3N2C)cc(OC)c1OC [TCMDC-134208],87.41%
11,Cc1ccc(CN2CCN(Cc3cccc(NC(=O)c4cccs4)c3)CC2)cc1C [TCMDC-141888],86.1%
12,CN1CCC(Oc2ccc(NC(=O)c3ccc4c(=O)n(Cc5ccccc5)cnc4c3)cc2Cl)CC1 [TCMDC-132373],-13.59%
13,COc1ccc2nccc([C@@H](O)CN3CCC(NCc4cc5ccccc5nn4)CC3)c2c1 [TCMDC-140972],-3.79%
14,CC(C)N1CCN(C(=O)c2ccc(CNCCCN3CCN(c4cccc(Cl)c4Cl)CC3)s2)CC1 [TCMDC-136520],62.19%
15,COc1cc2nc(SCCCC#N)n(C3CCCCCC3)c(=N)c2cc1OC [TCMDC-123768],60.07%
16,Cc1cc(NN=Cc2ccc(Cl)cc2)c2ccccc2n1 [TCMDC-123979],12.17%
17,Cn1ccnc1Sc1ncccc1[N+](=O)[O-] [TCMDC-123944],5.094%
18,CCCCCN1CCCC1CNS(=O)(=O)c1cccc(C(=O)Nc2cccc(C#N)c2)c1 (stereo not shown) [TCMDC-133690],-52.73%
19,CN(C)CCCNc1ncnc2c1[nH]c1ccc(F)cc12 [TCMDC-125598],-5.367%
20,COc1cc2c(cc1C(F)(F)F)N(C(=O)Nc1cccc(-c3ccc(CN(C)C)cc3)c1)CC2 [TCMDC-139014],97.51%
21,CC(C)CNCc1ccc(-c2cccc(CN(C(=O)Nc3ccccc3)C3CCN(Cc4ccccc4)CC3)c2)cc1 [TCMDC-140585],74.29%
22,NS(=O)(=O)c1cccc(Nc2nc(N[C@@H]3CCNC3)nc3cc[nH]c(=O)c23)c1 [TCMDC-135057],-11.44%

row,SMILES,% Inhibition
1,CC(C)c1ccc(OCC(O)CN(C)C(C)C(O)c2ccccc2)c(Br)c1 (stereo not shown) [TCMDC-141995],3.955%
2,O=C(NCC1CCC1)c1cnc(Nc2cccc(Cl)c2)nc1N1CCC1 [TCMDC-135363],5.577%
3,CC(C)CNCc1cccc(-c2ccc(CNC3CCN(Cc4ccccc4)CC3)cc2)c1 [TCMDC-140487],103%
4,CCCCCCc1cc2cc(-c3csc(C=Cc4ccccc4)n3)c(=O)oc2cc1O [TCMDC-125662],-11.21%
5,COC(=O)C(Cc1ccccc1)C(CSCc1ccc(OC)cc1)C(=O)N[C@@H](C(=O)OC(C)(C)C)c1ccc(C(C)(C)C)cc1 (stereo partly shown) [TCMDC-131235],8.806%
6,N#Cc1ccc(N2CCN(Cc3cccc(-c4ccc(-c5nc6cc(C(F)(F)F)ccc6[nH]5)s4)c3)CC2)nc1.O=C(O)C(F)(F)F [TCMDC-133114],-37.6%
7,COc1ccc2nccc([C@@H](O)CN3CCC(NC(=O)CCC(=O)c4cc(C(C)(C)C)ccc4OC)CC3)c2c1 [TCMDC-141108],21.12%
8,Cc1cc(N(C)C2CCN(CC3CCCCC3)C2)nc(Nc2ccc(Br)cc2)n1 (stereo not drawn) [TCMDC-137023],-48.72%
9,Cc1noc(C)c1-c1cccc(CNCc2ccc(-c3ccc(-c4nc5cc(F)ccc5[nH]4)cc3)cc2)c1.O=C(O)C(F)(F)F [TCMDC-133057],12.39%
10,O=C(Nc1ccc(-c2nc3ccc(NC(=O)c4ccc(Br)cc4)cc3[nH]2)cc1)c1ccc(Br)cc1 [TCMDC-124212],-13.35%
11,COc1cccc(CNC[C@@H](O)[C@H](Cc2ccccc2)NC(=O)c2cc(OC(C)C)cc(N3CCCCS3(=O)=O)c2)c1 [TCMDC-134522],-6.565%
12,c1cc(CNC2Cc3ccccc3C2)cc(-c2cnc(N3CCNCC3)nc2)c1 [TCMDC-133140],110.7%
13,CC1=C(C(=O)Nc2cc3cn[nH]c3cc2F)C(c2cccc(O)c2F)CC(=O)N1 (stereo not shown) [TCMDC-136296],76.63%
14,CSc1ccc(CN2CCC(NC(=O)c3ccc(-c4cccc(Cl)c4)s3)CC2)cc1 [TCMDC-134341],12.93%
15,Cc1ccccc1CCNC(=O)c1cnc(N2CCN(c3ccncc3)CC2)c(Cl)c1 [TCMDC-134598],14.18%
16,CC1CN(S(=O)(=O)c2ccc(NC(=O)c3cc(-c4ccccc4O)n[nH]3)cc2)CC(C)O1 (stereo not shown) [TCMDC-125195],7.357%
17,CCC1(c2ccccc2)N=C(N)N(CCCc2ccccc2)C1=O (stereo not shown) [TCMDC-136547],23.07%
18,COc1ccc2c(NN=Cc3cccnc3)cc(C)nc2c1 [TCMDC-142037],80.26%
19,C=CCc1cc(SC)ccc1Oc1ccc(N)cc1 [TCMDC-137690],-96.62%
20,CC(C)CNCc1ccc(-c2ccc(CN(CCCN3CCN(C)CC3)C(=O)CCC3CCCC3)cc2)cc1 [TCMDC-140559],105.9%
21,COc1cccc(Nc2nc(C)cc(NC3CCN(Cc4ccccc4)CC3)n2)c1 [TCMDC-134022],-46.19%
22,N=C(N)c1ccc2[nH]c(-c3cc4cc(C(=N)N)ccc4o3)cc2c1 [TCMDC-137436],-17.43%

row,SMILES,% Inhibition
1,Cc1cccc2nc(-c3ccc(-c4cccc(CNCCNC(=O)c5ccnn5C)c4)s3)[nH]c12.O=C(O)C(F)(F)F [TCMDC-133015],-0.5354%
2,c1cc(CN2CCN(CCN3CCOCC3)CC2)cc(-c2ccc(-c3nc4ccccc4[nH]3)cc2)c1 [TCMDC-133939],-22.81%
3,Cc1nc2ccc3ccc(CNc4ccc(C(=O)N[C@@H](CCC(=O)O)C(=O)O)cc4)cc3c2c(=O)[nH]1 [TCMDC-137629],7.462%
4,CN(C)CCN(C)Cc1nc(-c2ccc3c(Nc4ccc(Oc5ccccc5)cc4)ccnc3c2)cs1 [TCMDC-138408],77.6%
5,Nc1nc(N)c2cc(NC(=O)c3ccc(Cl)c(Cl)c3)ccc2n1 [TCMDC-141982],63.61%
6,Nc1nc(N)c2cc(CNc3ccc(Cl)c(Cl)c3)ccc2n1 [TCMDC-141974],-49.67%
7,CC(C)(C)OC(=O)NCC(=O)N(Cc1ccccc1)Cc1ccccc1 [TCMDC-131954],1.715%
8,COc1ccc(NC(=O)c2ccc(-c3nc(-c4ccc(Cl)cc4)cs3)cc2)cc1N1CCN(C)CC1 [TCMDC-138685],18.54%
9,Cc1cc(N[C@@H](C)C(=O)Nc2ccccc2)nc(NCCc2ccc(F)cc2)n1 [TCMDC-134798],30.85%
10,O=C(C=Cc1ccc(Cl)c(Cl)c1)NCCCCCN1CCCC(CCCNC(=O)c2ccc3c(c2)OCO3)C1 (stereo not shown) [TCMDC-139580],81.7%
11,COc1ccc(C(=O)CC(=O)c2ccc(OC)cc2OC)c(OC)c1 [TCMDC-123465],12.1%
12,C(=C(c1cccs1)c1cccs1)c1ccc(CNC2CCN(Cc3ccccc3)CC2)cc1 [TCMDC-138647],92.91%
13,O=C(NC1CCCc2ccccc21)[C@@H]1CCCN1C(=O)c1ccc(O)c(-c2ccc(Cl)c(Cl)c2)c1 (stereo partly shown) [TCMDC-140867],31.83%
14,CCCc1cccc(OC)c1OCCCON1C(N)=NC(N)=NC1(C)C [TCMDC-131338],-11.7%
15,CCN(CC)CCN(Cc1ccc(-c2ccc(C(F)(F)F)cc2)cc1)C(=O)Cn1c(CCc2c(F)cc(F)cc2F)nc(=O)c2ccccc21 [TCMDC-140967],61.03%
16,O=c1cc(NCCCNCc2ccc(C(F)(F)F)cc2F)[nH]c2ccccc12 [TCMDC-139427],7.285%
17,CC(=O)Nc1nc(N)c2c(ccc3c2ccn3CC(C)C)n1 [TCMDC-137971],0.8169%
18,COc1ccc2ncc(F)c([C@@H](O)CN3CCC(NCc4cc(C#N)c5c(c4)CCO5)CC3)c2n1 [TCMDC-136078],86.13%
19,CN1CCc2cc(NS(=O)(=O)c3ccc(-c4ccc(Cl)s4)cc3)c(N3CCCCC3)cc2CC1 [TCMDC-141588],76.97%
20,COc1ccc(C(=O)NCc2ccccc2-c2ccc(C(C)(C)C)cc2)cc1O [TCMDC-136716],-20.55%
